The list is not random: actives were taken first. Their share in the collection is about 2.5%.
ULK1 inh – inhibitors of human ULK1 kinase. inhibition, % at 5.96 µM. AlphaScreen Atg13 phosphorylation by ULK1, luminescence. AID 1259251. 30,000 tested, 1.9% active; in the data active = inhibition above about 43%;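 note: 0% = median of compound wells and 100% = no enzyme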
ASK1 inh – human ASK1 kinase inhibition, primary screen. 22,000 tested, 0.99% active. AID 1159602. inhibition, % at 7.44 µM. Q99683. AlphaScreen MKK6 phosphorylation by ASK1, luminescence; in the data active = inhibition above about 35%;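 note: 0% = median of compound wells and 100% = no enzyme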
* hit, by the source's call; / = no result shown.

SMILES | ULK1 inh | ASK1 inh
Cc1ncn(-c2ccc(Nc3ncc(Cl)c(Nc4ccccc4-c4ncn(C)n4)n3)cc2)n1 | 1.7 | 9.9
CN(C)CCOc1cc(-c2ccnc(N)n2)ccc1NC(=O)C1COc2ccc(Cl)cc2C1 (stereo not given) | -1.3 | 3.0
CCCCCn1c(N(CC)CC)nc2c1c(=O)[nH]c(=O)n2C | 3.9 | /
Cn1ccc2cc(-c3cc(Nc4ccc(Oc5ccccc5)cc4)nc(N)n3)ccc21 | 20.1 | 21.2
O=C(NCCN1CCOCC1)c1cccc(-n2ncc3cc(Nc4ccccc4)c(N4CCOCC4)cc32)c1 | 65.3* | -28.6
O=c1ccc(-c2ccc3cnc(Nc4ccc(-n5cnc(N6CCOCC6)n5)cc4)nc3c2)c[nH]1 | 34.0 | -13.1
Cc1cc(-c2nc(Nc3ccc(-n4cnc(N5CCOCC5)n4)cc3)ncc2Cl)no1 | 44.4* | -34.6
c1ccc(CNc2ccnc(NCCN3CCOCC3)n2)cc1 | -1.1 | -15.3
COc1cc2nc(Nc3cccc(N(C)C)c3)nc(NC3CC3)c2cc1OC | 6.7 | 49.2*
COc1cc(OC)nc(OCC(=O)N(c2ccccc2Cl)C(C)C)n1 | 4.0 | /
Cn1cc(-c2ccc3cnc(Nc4ccc(-n5cnc(N6CCCC(O)C6)n5)cc4)nc3c2)cn1 (stereo not given) | 79.0* | 5.5
Clc1cnc(Nc2ccc(-n3cnc(N4CCOCC4)n3)cc2)nc1-c1ccno1 | 7.5 | -28.6
Cc1ncn(-c2ccc(Nc3ncc4ccnc(-c5ccccc5)c4n3)cc2)n1 | 0.2 | 2.0
CC(C)N(CCNc1nc(Nc2ccncc2)nc2c1ncn2-c1ccccc1)C(C)C | 7.1 | 0.1
O=C(Nc1ccc2[nH]ncc2c1)C1COc2ccccc2O1 (stereo not given) | 9.7 | -15.6
Cc1nc(C)n(-c2ccc(Nc3ncc(Br)c(-c4cnn(C)c4)n3)cc2)n1 | 86.5* | -93.3
COc1cc2nc(Nc3cccc(N(C)C)c3)nc(NCc3ccccc3)c2cc1OC | -3.4 | 33.0
Cc1ccc(-c2cccc3cnc(Nc4ccc(C(=O)NC5CC5)cc4)nc23)cn1 | 61.5* | -36.8
Cc1cnc(-c2ccc(N3CCOCC3)nc2)nc1Nc1ccccc1 | 43.9* | 0.1
CC(=O)Nc1ccc(Nc2ccnc(Nc3ccncn3)n2)cc1 | 67.7* | 16.3
Cc1cc(NC2CC2)nc(-c2ccc(N3CCOCC3)nc2)n1 | 1.0 | -2.5
COc1cccc(CN(CCCN2CCCCC2)C(=O)Nc2ccc(-c3cn[nH]c3)cc2)c1 | 1.1 | 4.8
Nc1nc(NCc2cccc(C(F)(F)F)c2)cc(N2CCN(Cc3ccc4c(c3)OCO4)CC2)n1 | -10.3 | -15.6
CC(=O)Nc1ccc(Nc2ccnc(Nc3ccc(C(F)(F)F)cc3)n2)cc1 | -11.3 | 28.9
COc1cccc(NCC(=O)Nc2ccc(-c3cn[nH]c3)cc2OCCN(C)C)c1 | 13.7 | -6.9
SMILES | ULK1 inh | ASK1 inh
O=C(Nc1ccc(N2CCOCC2)cc1)c1cncc(Nc2ccncc2)c1 | 65.8* | -27.9
Nc1nc(NCc2ccccc2)cc(N2CCOCC2)n1 | -4.1 | -6.4
CS(=O)(=O)NC1CCC(Nc2cc(Nc3ccccc3C(N)=O)c(C(F)(F)F)cn2)CC1 (stereo not given) | 22.0 | -51.9
CNC(=O)c1cc(N2CCOCC2)ccc1Nc1cc(Nc2ccc3c(c2)CC(=O)N3)ncc1C(F)(F)F | 82.4* | -0.1
FC(F)(F)c1ccc(Cn2cnc3c(NCCN4CCOCC4)nc(Nc4ccc(C(F)(F)F)cc4)nc32)cc1 | -36.4 | 4.9
COc1cc(N2CCOCC2)ccc1Nc1cc(Nc2ccccc2-c2ncccn2)c(C(F)(F)F)cn1 | 8.6 | 6.9
O=C(NCCCN1CCCC1=O)c1cnc(Nc2nccc3ccccc23)s1 | 5.2 | 9.6
c1cc(Nc2nccc(Nc3ccc(N4CCOCC4)cc3)n2)ncn1 | 78.5* | 13.4
Cc1cc(NCc2cccc(C(F)(F)F)c2)nc(Nc2ccc(C(F)(F)F)cc2)n1 | -22.5 | -9.3
NS(=O)(=O)c1ccc(Nc2nccc(-c3ccccc3)n2)cc1 | 6.6 | 7.8
CNC(=O)c1ccc(Nc2cc(Nc3ccccc3C(=O)NC)c(C(F)(F)F)cn2)nc1 | 87.4* | -9.0
CCCNC(=O)c1ccnc(-c2ccc(C(=O)N3CCN(C)CC3)cc2)c1 | 10.0 | -13.6
COCCNC(=O)c1ccc2cncc(-c3ccsc3)c2n1 | 53.2* | /
CS(=O)(=O)Nc1cccc(-c2ccnc(Nc3cccc(S(N)(=O)=O)c3)n2)c1 | 26.4 | -0.7
CC(C)n1cnc2c(NCc3cccnc3)nc(Nc3ncccn3)nc21 | -1.1 | -2.8
COc1ccc(Oc2cc(Nc3ccc(OC)cc3C(N)=O)c(Cl)cn2)cc1 | -10.3 | 6.9
CNC(=O)c1cc(F)ccc1Nc1cc(Nc2ccc(N3CCOCC3)cc2OC)ncc1C(F)(F)F | 84.2* | 17.0
CNC(=O)c1ccccc1Nc1cc(Nc2ccc3c(c2)CC(=O)N3C)ncc1C(F)(F)F | 83.8* | -4.8
FC(F)(F)c1ccc(Cn2cnc3c(Nc4ccc5c(c4)OCO5)nc(Nc4ccc(C(F)(F)F)cc4)nc32)cc1 | -8.2 | 13.1
NS(=O)(=O)c1ccc(Nc2nccc(-c3ccc(NS(=O)(=O)Cc4ccccc4)cc3)n2)cc1 | 33.4 | -14.1
O=C(NCc1ccccc1)c1cccc(N2CCOCC2)c1 | 4.5 | 6.2
CC(C)n1cnc2c(NCCO)nc(Nc3cccc(N(C)C)c3)nc21 | 20.1 | 13.2
Cc1ccc(-c2ncn(-c3ccc(Nc4ncc5ccc(-c6cnn(C)c6)cc5n4)cc3)n2)cn1 | 1.4 | 17.5
COc1cc(NC(=O)c2cccc(-c3cccc(C(C)=O)c3)n2)cc(OC)c1OC | 6.9 | 7.2
CC(C)(C)OC(=O)N1CCC(c2nc(-c3nc4ccc(-c5ccncc5)cc4[nH]3)cs2)CC1 | -14.7 | -5.8
SMILES | ULK1 inh | ASK1 inh
c1cc(Nc2nc(NC3CC3)c3ncn(-c4ccsc4)c3n2)ccn1 | -3.4 | -3.1
Cc1nc(Nc2cc(Nc3ccccn3)c(C(F)(F)F)cn2)cc(-c2cncnc2)n1 | 32.3 | 22.0
CC(C)n1cnc2c(NCc3cccc(C(F)(F)F)c3)nc(NC3CCN(Cc4ccccc4)CC3)nc21 | -16.8 | 26.9
Cc1ncc(COP(=O)(O)O)c(C=O)c1O | -13.3 | /
c1ccc(Nc2nc(NCCN3CCOCC3)c3ncn(C4CCCCC4)c3n2)cc1 | -10.4 | 10.8
O=C(Cc1cn(-c2ccc(Nc3ccc(N4CCOCC4)cc3)nn2)c2ccccc12)Nc1ccccc1 | 9.8 | 13.4
CC(=O)Nc1ccc(Nc2nc(NCc3cccnc3)nc3c2ncn3C(C)C)cc1 | 68.5* | 5.2
CC(C)n1cnc2c(Nc3ccc4c(c3)OCO4)nc(Nc3ccccc3)nc21 | -0.1 | 20.7
CC[C@@H](C(=O)[C@@H](C)[C@@H](O)[C@H](C)[C@@H]1O[C@@H]([C@@H](CC)C(=O)O)CC[C@@H]1C)[C@H]1O[C@]2(C=C[C@@H](O)[C@]3(CC[C@@](C)([C@H]4CC[C@](O)(CC)[C@H](C)O4)O3)O2)[C@H](C)C[C@@H]1C | -4.3 | /
Cc1ccc(-c2cccc3cnc(Nc4cccc(C(=O)NC5CC5)c4)nc23)cn1 | 59.0* | -28.1
Cc1c[nH]c(=O)c2cccc(NC3CCN(C(=O)C(N)c4ccc(Br)cc4)CC3)c12 (stereo not given) | 13.6 | 10.8
CCN(CC)c1nc(NCc2nc3ccccc3[nH]2)nc(N2CCOCC2)n1 | 6.6 | -9.0
Cn1cc(-c2ccc3cnc(Nc4ccc(-n5cnc(-c6ccccn6)n5)cc4)nc3c2)cn1 | 16.5 | 8.1
Cn1nccc1Nc1ccc(-n2cc(CC(=O)Nc3ccc(N4CCOCC4)cc3)c3ccccc32)nn1 | 49.0* | -7.4
Cn1nccc1Nc1cc(NCc2cccc(C(F)(F)F)c2)ncn1 | 0.7 | 7.2
CNC(=O)c1ccccc1Nc1cc(Nc2ccc3c(c2)OCO3)ncc1C(F)(F)F | 78.4* | -4.3
CC(=O)Nc1ccc(Nc2nc(NCc3cccnc3)nc3c2ncn3-c2ccsc2)cc1 | 55.4* | 10.7
O=C(c1cccc(Nc2nccc(-c3ccc4c(=O)[nH]c(C5CC5)nc4c3)n2)c1)N1CCCC1 | 65.2* | -17.2
Cc1ncn(-c2ccc(Nc3ncc4cccc(-c5cn[nH]c5)c4n3)cc2)n1 | 44.3* | 8.4
CCOc1ccc(C(=O)NCCS(=O)(=O)N2CCN(c3ccc(F)cc3)CC2)cc1OCC | 1.6 | /

Screening data (PubChem)
